Compound activity from PubChem.
Rows were chosen to be rich in hits. Some 7.7% of all compounds tested hit in one or more screens of this group.
FMDV inh – High Throughput Screening for Foot and Mouth Disease Virus Antivirals | FMDV antiviral cell-based qHTS | Potency, µM (highest dose often 57.9 µM), for the others: top-dose activity change, negative = inhibition, most hits filed as inhibitors | hit rate 1.2% among 410,000 | AID 1159524, 2015; calls by dose curve; tested in HEK293T cells; further: read-out not given here; potency means the concentration at half of the fitted maximal effect; nearly all actives have a fitted effect of over 45% in size
HCMV inh – qHTS Assay for inhibitors of the human cytomegalovirus (HCMV). HFF cells, HCMV-luciferase reporter, 72 h; active compounds read low. activity change, negative = inhibition, % at 57.5 µM. hit rate 4.5% among 410,000. AID 1259415, 2018; in the data active means activity change below about -60%; inconclusive means no clear call, values can overlap the other calls; inactive means above about -39%
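Cell-based, HFFs, 1000 cells/well, 16 h 37C; cpds in DMSO + HCMV-luc, MOI 1 PFU/cell; 72 h 37C; OneGlo luminescence after 5 min RT; norm. to buffer vs Salinomycin 10uM.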
Sm TGR inh – qHTS Assay for the Inhibitors of Schistosoma Mansoni Peroxiredoxins. Schistosoma mansoni thioredoxin glutathione reductase (TGR), Q962Y6. purified TGR, DTNB reduction, TNB absorbance 405 nm. Potency, µM (top dose mostly 114 µM), inactives show top-dose activity change, negative = inhibition, hits mostly inhibitors. hit rate 3% among 360,000. AID 485364, 2010; further: potency means the concentration at half of the fitted maximal effect; nearly all actives have a fitted effect of over 60% in size
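Kinetic colorimetric format: TGR-catalysed, NADPH-driven DTNB reduction monitored via TNB absorbance. Enzyme dispensed at 20 nM; compound exposure 15 min at room temperature before reaction start.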
FBPA Giardia inh – qHTS Assay for Inhibitors of Fructose-1,6-bisphosphate Aldolase from Giardia Lamblia. hit rate 0.71% among 290,000. Potency, µM (series often up to 59.6 µM), for the others: at the top dose activity, negative = inhibition, usual class: inhibitors. purified Giardia FBPA. AID 2451, 2010. A8B2U2; further: potency means the concentration at half of the fitted maximal effect; nearly all actives have a fitted effect of over 55% in size
Target sequence (A8B2U2 whole entry, looked up): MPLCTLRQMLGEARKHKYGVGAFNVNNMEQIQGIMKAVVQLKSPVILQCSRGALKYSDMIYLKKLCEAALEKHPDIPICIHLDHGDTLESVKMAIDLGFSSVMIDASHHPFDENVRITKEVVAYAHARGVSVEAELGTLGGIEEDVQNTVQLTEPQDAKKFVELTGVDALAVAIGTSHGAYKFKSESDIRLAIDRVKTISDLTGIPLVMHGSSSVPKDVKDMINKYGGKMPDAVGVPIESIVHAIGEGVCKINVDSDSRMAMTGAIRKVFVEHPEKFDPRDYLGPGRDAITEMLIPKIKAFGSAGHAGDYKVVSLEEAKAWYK
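Giardia FBPA (40 nM reagent) was preincubated 10 min at RT with compound (up to 57.5 uM final), then substrate plus GAPDH/TPI/NAD/arsenate coupling system with diaphorase/resazurin was added; resorufin fluorescence (525/598 nm) was read after 20 min.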
RE007 growth inh – qHTS Assay for Inhibitors of the HIV-1 protein Vpr; S. pombe RE007 Vpr strain, BacTiter-Glo ATP luminescence, 24 h; Potency, µM (highest dose often 92.2 µM), for the others: at the top dose activity change, negative = less growth, usual class: inhibitors; hit rate 0.21% among 360,000; active means well fitted falling curve with a large enough effect; inconclusive means small, poorly fitted or top-dose-only effect; inactive means no such curve, though single readings can be large or run the other way; further: potency means the concentration at half of the fitted maximal effect; nearly all actives have a fitted effect of over 50% in size
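Fission yeast strain RE007, carrying one chromosomally integrated HIV-1 vpr copy, was seeded at OD 0.01 in PMG+AL medium with 23 nL pinned compound. After 24 h at 30 °C and 99% humidity, viability was read by BacTiter-Glo luminescence.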
TbPYK inhibitor – qHTS of Trypanosoma Brucei Inhibitors; hit rate 0.12% among 410,000; Potency, µM (top dose mostly 76.8 µM), inactives show at the top dose activity, negative = inhibition, most hits filed as inhibitors; TbPYK enzyme, Kinase-Glo Plus ATP luminescence, 45 min; AID 624173, 2012; further: potency means the concentration at half of the fitted maximal effect; nearly all actives have a fitted effect of over 50% in size
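Glycolytic pyruvate kinase of T. brucei was incubated with substrate, test compound and 130 uM ADP for 45 minutes at room temperature. Luminescent Kinase-Glo Plus signal was measured after 10 minutes.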
* = called active by the depositor; ! = not confirmed by another sample. Unless noted, the call rests on the fitted dose curve; in most records, active means well fitted curve in the direction sought with a large enough effect; inconclusive means small, poorly fitted or top-dose-only effect, or another doubt; inactive means no such curve, though single readings can be large; an effect the other way counts as inactive or inconclusive. On the % scale 0 is the no-effect control and ±100 the full control effect.

`CCOc1ccc(N2C(=O)CC(N(C)Cc3ccccc3)C2=O)cc1` (stereo unspecified) gave FMDV inh -21%, HCMV inh inconclusive, Sm TGR inh 32µM*, FBPA Giardia inh 3%, RE007 growth inh 35µM* and TbPYK inhibitor -6%.
Screening CCC(C)Sc1ccc(-c2nc3ccc(C)cn3c2NC2CCCCC2)cc1 (stereo unspecified) returned FMDV inh -12%, Sm TGR inh -1%, RE007 growth inh inconclusive and TbPYK inhibitor -11%.
For CCc1ccc(N2C(=O)NC(=O)/C(=C\c3cc(C)n(-c4cc(C(=O)O)cc(C(=O)O)c4)c3C)C2=O)cc1 the results were FMDV inh -5%, HCMV inh -8, Sm TGR inh 8.9µM*, FBPA Giardia inh -15%, RE007 growth inh 10% and TbPYK inhibitor -16%.
CCCCN(CC)CCCNC(=O)c1cc2c(=O)[nH]c3ccccc3c2s1 was read as FMDV inh -16%, HCMV inh inconclusive, Sm TGR inh 45µM*, FBPA Giardia inh 1%, RE007 growth inh -19% and TbPYK inhibitor 1%.
Screening S=c1c2c(nc3nc[nH]n13)CCC2 returned FMDV inh inconclusive, HCMV inh -23, Sm TGR inh 18µM*, FBPA Giardia inh 2.5µM*, RE007 growth inh inconclusive and TbPYK inhibitor -29%.
Screening CCOC(=O)c1cc2c(=O)n3ccccc3nc2n(CCOC)c1=NC(=O)c1c(-c2c(F)cccc2Cl)noc1C returned FMDV inh -4%, HCMV inh -61*!, Sm TGR inh 4%, FBPA Giardia inh 5%, RE007 growth inh -17% and TbPYK inhibitor -4%.
For CC(C)c1ccccc1-n1c(SCc2cc(=O)oc3ccc4ccccc4c23)nnc1-c1cccnc1 the results were FMDV inh 14µM*, HCMV inh -33, Sm TGR inh 6%, FBPA Giardia inh -17%, RE007 growth inh -21% and TbPYK inhibitor -16%.
Screening Cc1cccc(O)c1C returned FMDV inh -17%, HCMV inh 19, RE007 growth inh -3% and TbPYK inhibitor -2%.
`N=c1c(C(=O)NCC2CCCO2)cc2c(=O)n3ccccc3nc2n1Cc1ccc(Cl)cc1` (stereo unspecified) gave FMDV inh -15%, HCMV inh -83*, Sm TGR inh -7%, RE007 growth inh -5% and TbPYK inhibitor 4%.
`Cc1ccc(/C=C2\C(=O)NC(=O)N(CCc3ccc(F)cc3)C2=O)s1` gave FMDV inh -27%, HCMV inh -9, Sm TGR inh inconclusive, FBPA Giardia inh 8%, RE007 growth inh 2% and TbPYK inhibitor -5%.
`O=C(CSc1ncnc2ccccc12)Nc1cc(S(=O)(=O)N2CCCCC2)ccc1Cl` gave FMDV inh inconclusive, HCMV inh inconclusive, Sm TGR inh -6%, FBPA Giardia inh 1%, RE007 growth inh -4% and TbPYK inhibitor 3%.
CC1CN(CCC(=O)N2CCCC(C(=O)c3nccn3C)C2)Cc2cc(Cl)ccc2O1 (stereo unspecified) was read as FMDV inh -9%.
CC1CCN(S(=O)(=O)c2ccc(Oc3ccc([N+](=O)[O-])cc3)cc2)CC1 was read as FMDV inh inconclusive, HCMV inh -77*, Sm TGR inh -19%, FBPA Giardia inh -2%, RE007 growth inh 7% and TbPYK inhibitor 0%.
CCCOc1cccc(C(=O)Nc2ccc(-c3nc4ccccc4s3)c(Cl)c2)c1 was read as FMDV inh 2%, HCMV inh inconclusive, Sm TGR inh 10% and TbPYK inhibitor -4%.
Screening COc1ccc(-c2oc3ccccc3c2C(=O)OCc2ccc([N+](=O)[O-])cc2)cc1 returned FMDV inh -24%, HCMV inh -62*, Sm TGR inh 0%, FBPA Giardia inh -9%, RE007 growth inh -3% and TbPYK inhibitor 1%.
`C(/C=C/c1ccccc1)=N/N1CCN(c2ccccc2)CC1` gave FMDV inh 51%, HCMV inh -101*, Sm TGR inh 8%, FBPA Giardia inh 4%, RE007 growth inh 0% and TbPYK inhibitor -4%.
